# Experimental data taken from PubChem BioAssay (EPA / NIEHS).
# Values joined by “and” are separate entries in the source; they are usually repeats but may differ in a detail not shown here. Equal entries are not always repeated. Results filed as inconclusive are left out. Active and inactive are the calls of the source. Rule for the calls: active = hit-call score of the fitted dose curve at least 0.9, where 1 is the maximum; inconclusive = response in the unintended direction; inactive = score below 0.9.
# System: not listed separately
# Assay: TOX21_p53_BLA_p3_viability: Viability Assessment in the Tox21 HCT-116 p53 Agonism Beta-lactamase Assay, Phase 3 (AID 2283593);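 note: cells exposed to compound for 16 h before reading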
# In short: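 HCT-116 cells (4000/well) rested 5 h at 37C, then got DMSO compounds by pin tool (217-fold dilution) for 16 h at 37C, 5% CO2. After the bla read, CellTiter-Glo was added and luminescence read at 30 min, room temperature.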
Structure (SMILES),outcome,AC50
CCC(C)(C#N)N=NC(C)(C#N)CC (configuration not stated),inactive,
O=[N+]([O-])c1ccc(Cl)c([N+](=O)[O-])c1,,86.3 µM (active) and 41.1 µM (active)
CCCCOC(C)=O,inactive,
C=CCN=C=S,inactive,
COC(=O)Nc1cccc(OC(=O)Nc2cccc(C)c2)c1,inactive,
C[CH2][Hg][S]c1ccccc1C(=O)O,,46.1 µM (active) and 6.74 µM (active)
CCOC(=O)C(SP(=S)(OC)OC)c1ccccc1 (configuration not stated),inactive,
CC(C)(C#N)N=NC(C)(C)C#N,inactive,
Cc1cc(SCc2sc(-c3ccc(C(F)(F)F)c(F)c3)nc2C)ccc1OCC(=O)O,,35.3 µM (active)
CCOP(=S)(OCC)Oc1ccc(Cl)cc1Cl,inactive,
CC1(C)[C@H](C(=O)O[C@H](C#N)c2cccc(Oc3ccccc3)c2)[C@@H]1/C=C(\Cl)C(F)(F)F,inactive,
Cc1cc(Cl)ccc1OCCCC(=O)O,inactive,
C=CC(=O)[O][Sn]([CH2]CCC)([CH2]CCC)[CH2]CCC,,1.64 µM (active)
O=C(NC(=O)c1c(F)cccc1F)Nc1cc(Cl)c(Oc2ncc(C(F)(F)F)cc2Cl)c(Cl)c1,inactive,
CN(C)c1ccc(N=O)cc1,,88.2 µM (active) and 80.8 µM (active)
O=c1[nH]c2ccccc2n1C1CCN(CCCC(c2ccc(F)cc2)c2ccc(F)cc2)CC1,,67.5 µM (active) and 35.3 µM (active)
CCOC(=O)CC(=O)CCl,inactive,
COC(=O)c1cc(Oc2ccc(Cl)cc2Cl)ccc1[N+](=O)[O-],inactive,
CCC[N+](CCC)(CCC)CCC,inactive,
O=C(Nc1ccc(Br)cc1)c1cc(Br)cc(Br)c1O,,1.12 µM (active) and 641 nM (active) and 1.79 µM (active)
CCOP(=S)(OCC)OP(=S)(OCC)OCC,inactive,
CCOP(=S)(OCC)SCSc1cc(Cl)ccc1Cl,inactive,
CCCCCCCCCCCCN(C)C,inactive,
Clc1cc(C(Cl)(Cl)Cl)cnc1Cl,inactive,
Brc1ccc(Br)cc1,inactive,
BrCc1ccc(Br)cc1,inactive,

# Molecular target: Cellular tumor antigen p53 (Homo sapiens) (UniProt P04637)
# Sequence (P04637 whole entry, looked up): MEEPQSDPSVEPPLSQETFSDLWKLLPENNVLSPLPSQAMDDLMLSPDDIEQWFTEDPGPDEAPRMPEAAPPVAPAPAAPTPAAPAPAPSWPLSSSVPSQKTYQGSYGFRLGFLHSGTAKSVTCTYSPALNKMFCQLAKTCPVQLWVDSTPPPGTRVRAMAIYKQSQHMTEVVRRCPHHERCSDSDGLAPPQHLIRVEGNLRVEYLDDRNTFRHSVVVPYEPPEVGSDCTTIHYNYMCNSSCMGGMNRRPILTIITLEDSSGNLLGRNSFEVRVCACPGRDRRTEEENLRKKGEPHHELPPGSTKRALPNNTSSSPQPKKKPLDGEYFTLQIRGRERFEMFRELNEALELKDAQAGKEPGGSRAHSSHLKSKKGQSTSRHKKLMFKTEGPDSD
# Assay: TOX21_p53_BLA_p3_ratio: Tox21 HCT-116 p53 Agonism Beta-lactamase Assay, Ratio, Phase 3 (AID 2283596)
# In short: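 Cells were seeded at 4000/well, rested 5 h at 37C, then dosed with DMSO compound solutions (217-fold dilution) for 16 h. CCF4-AM substrate was loaded for 2 h at room temperature, and the 460/530 nm emission ratio was fitted for gain of signal versus DMSO.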
Structure (SMILES),outcome,AC50
O=[N+]([O-])c1ccc(Cl)c([N+](=O)[O-])c1,inactive,
CCCCOC(C)=O,inactive,
C=CCN=C=S,inactive,
COC(=O)Nc1cccc(OC(=O)Nc2cccc(C)c2)c1,inactive,
C[CH2][Hg][S]c1ccccc1C(=O)O,,221 nM (active) and 970 nM (active)
CC(C)(C#N)N=NC(C)(C)C#N,inactive,
Cc1cc(SCc2sc(-c3ccc(C(F)(F)F)c(F)c3)nc2C)ccc1OCC(=O)O,,48.2 µM (active)
CCOP(=S)(OCC)Oc1ccc(Cl)cc1Cl,inactive,
Cc1cc(Cl)ccc1OCCCC(=O)O,inactive,
O=C(NC(=O)c1c(F)cccc1F)Nc1cc(Cl)c(Oc2ncc(C(F)(F)F)cc2Cl)c(Cl)c1,inactive,
CN(C)c1ccc(N=O)cc1,inactive,
COC(=O)c1cc(Oc2ccc(Cl)cc2Cl)ccc1[N+](=O)[O-],inactive,
O=C(Nc1ccc(Br)cc1)c1cc(Br)cc(Br)c1O,,255 nM (active) and 198 nM (active) and 1.8 µM (active)
CCCCCCCCCCCCN(C)C,inactive,
Clc1cc(C(Cl)(Cl)Cl)cnc1Cl,inactive,
Brc1ccc(Br)cc1,inactive,
